Assay outcomes deposited in PubChem by National Center for Advancing Translational Sciences (NCATS).
Most compounds without a hit are left out; they make up all but 1.1% or so of the library.
a7 integrin act – activates integrin-mediated alleviation for muscular dystrophy; alpha7betagal myoblasts, beta-gal FDG fluorescence, 48 h; Potency, µM (titrated, usually from 38.3 µM), usual class: activators; actives 0.064% (n = 350,000); also: nearly all actives have a fitted effect of over 60% in size
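Alpha7betagal+/- myoblasts (passage 13) were plated 16-24 hr, then exposed to compounds (1:260 dilution of DMSO stock) for 48 hours at 37C. After MPER lysis, β-galactosidase reporter activity was read as FDG fluorescence (ex 480/em 540) after 30 minutes.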
RXFP1 ag – activates the human relaxin receptor RXFP1; Potency, µM (highest dose often 57.5 µM), usual class: activators; HEK293T-RXFP1 cAMP TR-FRET, 30 min; response scale: percent of porcine relaxin response, buffer zero; Q9HBX9; actives 0.3% (n = 370,000); AID 2676; also: nearly all actives have a fitted effect of over 60% in size
Target sequence (Q9HBX9 whole entry, looked up): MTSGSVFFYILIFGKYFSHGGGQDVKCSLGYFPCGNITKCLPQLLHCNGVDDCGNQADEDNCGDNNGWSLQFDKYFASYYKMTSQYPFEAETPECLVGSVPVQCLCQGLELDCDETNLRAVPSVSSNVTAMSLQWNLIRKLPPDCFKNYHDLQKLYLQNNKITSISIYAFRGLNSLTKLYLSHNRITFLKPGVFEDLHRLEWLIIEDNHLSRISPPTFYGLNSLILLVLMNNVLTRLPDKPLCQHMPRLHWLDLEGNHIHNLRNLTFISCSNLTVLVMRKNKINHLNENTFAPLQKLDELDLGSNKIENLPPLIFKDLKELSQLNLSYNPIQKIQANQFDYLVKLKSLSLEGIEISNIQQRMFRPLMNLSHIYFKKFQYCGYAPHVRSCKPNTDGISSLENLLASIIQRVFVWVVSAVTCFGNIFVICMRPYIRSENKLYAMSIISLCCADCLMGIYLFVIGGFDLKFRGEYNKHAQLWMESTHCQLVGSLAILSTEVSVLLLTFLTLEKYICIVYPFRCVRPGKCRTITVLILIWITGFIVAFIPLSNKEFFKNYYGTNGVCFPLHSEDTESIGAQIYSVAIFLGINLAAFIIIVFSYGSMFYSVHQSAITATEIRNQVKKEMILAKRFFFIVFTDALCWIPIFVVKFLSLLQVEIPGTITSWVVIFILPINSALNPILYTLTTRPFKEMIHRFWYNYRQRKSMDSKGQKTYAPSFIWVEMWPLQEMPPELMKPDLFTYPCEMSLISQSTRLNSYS
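HEK293T cells stably expressing RXFP1 were pretreated with the PDE4 inhibitor Ro 20174, exposed to compounds for 30 min at 37C, lysed, and cAMP was read by TR-FRET. Data normalized to buffer (basal) and 29 nM porcine relaxin (100%).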
ASM inhibitor – blocks human secretory acid sphingomyelinase | P17405 | placental ASM, HMU-PC fluorogenic substrate, 60 min | Potency, µM (titrated, usually from 57.5 µM), actives largely listed as inhibitors | actives 0.006% (n = 340,000)
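Fluorogenic HMU-PC substrate (9 uM final) is turned over by placental ASM in 60 min at 37 C after a 10 min compound preincubation. Reaction ended by alkaline stop (pH 10), with fluorescence read at 386/447 nm.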
gsp antag – antagonizes gsp, the McCune-Albright syndrome mutation. gsp-mutant cells, cAMP HTRF, 30 min. Potency, µM (doses to about 76.9 µM), most hits filed as inhibitors. actives 0.4% (n = 340,000). AID 624288; calls by dose curve; cell line not stated here;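 also: intracellular cAMP measured with PDE inhibitor Ro 20-1724 present during compound exposure; nearly all actives have a fitted effect of over 65% in size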
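Measurement of cellular cAMP by homogeneous time-resolved fluorescence following a 30 min compound exposure at 37C. The PDE inhibitor […] was present throughout; the assay buffer was DPBS with 0.05% BSA and 0.005% Tween 20.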
RXFP1 antag – RXFP1 (human) relaxin receptor antagonism; Q9HBX9; HEK293-RXFP1, relaxin-stimulated cAMP HTRF, 30 min; hits give low values; activity change, negative = inhibition, % at 57.5 µM; actives 0.59% (n = 350,000);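 active = activity change of -60% or lower, but not beyond a set lower limit; inconclusive = change between -60% and -40%, or beyond the set limit; inactive = change above -40%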
gsp agonist – activates gsp, the McCune-Albright syndrome mutation; gsp mutant cells, cAMP HTRF, 30 min; Potency, µM (highest dose often 76.9 µM), actives largely listed as activators; actives 0.13% (n = 340,000); AID 624287; active = well fitted activation curve with a large enough effect; inconclusive = small, poorly fitted or top-dose-only effect, or another doubt; inactive = no such curve, though single readings can be large or run the other way; cell line not stated here;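 also: phosphodiesterase inhibitor Ro 20-1724 added with compounds to block cAMP breakdown; nearly all actives have a fitted effect of over 60% in size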
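Cells in DMEM/10% FBS with G418 were pretreated with compounds in DMSO plus […] (300 uM stock) for 30 min at 37C. cAMP was measured by HTRF (cAMP-d2 plus anti-cAMP antibody-K) after 30 min at room temperature.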
Hits are given with their value; [ ] = dose if it differs, or a comment. Unless noted, calls follow the shape of the dose curve; as a rule, active = well fitted curve in the direction sought with a large enough effect; inconclusive = small, poorly fitted or top-dose-only effect, or another doubt; inactive = no such curve, though single readings can be large; an effect the other way counts as inactive or inconclusive.

For CC(=O)Nc1ccc(SCCN2CC[C@@H](C)CCC2=O)cc1 the results were a7 integrin act inactive, RXFP1 ag inactive, ASM inhibitor inactive, gsp antag inactive and gsp agonist inactive.
Screening CCOc1ccc(CNC(=O)c2cnc(SC)nc2CC)cc1 returned RXFP1 ag inactive and RXFP1 antag inactive.
CC(C)NC(=O)C1CCN(C(=O)c2cc3sccc3n2Cc2ccc(Cl)cc2)CC1 was read as RXFP1 ag inactive and RXFP1 antag inactive.
Screening CCC(C(=O)Nc1ccc(C(C)C)cc1)n1nc(C)n2c(cc3cc(C)ccc32)c1=O (centres undefined) returned RXFP1 ag inactive.
`OC[C@]1(O)OC[C@@H](O)[C@H](O)[C@@H]1O` gave RXFP1 antag inactive.
For CCOc1ccc(-c2nonc2NC(=O)c2oc3cc(C)ccc3c2C)cc1 the results were RXFP1 ag inactive and RXFP1 antag -66.
Screening CCOc1ccccc1NC(=O)N1CC(C)Oc2ccc(Cl)cc21 (centres undefined) returned RXFP1 ag inactive and RXFP1 antag -83.
For CCCNC(=O)CN1C(=O)NC(CC)(c2ccc(F)cc2)C1=O (centres undefined) the results were a7 integrin act inactive, RXFP1 ag inactive, ASM inhibitor inactive, gsp antag inactive, RXFP1 antag inactive and gsp agonist inactive.
Cc1cc(Br)c2[nH]cc(CCNC(=O)c3ccco3)c2c1 was read as a7 integrin act inactive, RXFP1 ag inactive, ASM inhibitor inactive, gsp antag inactive, RXFP1 antag -88 and gsp agonist inactive.
Cc1cccc(C)c1NC(=O)C(=O)NCC(c1ccc2c(c1)OCO2)N1CCN(C)CC1 (centres undefined) was read as RXFP1 ag inactive and RXFP1 antag inactive.
`COc1cccc(C(=O)NNC(=O)C(=O)Nc2cccc(Cl)c2C)c1` gave a7 integrin act inactive, RXFP1 ag inactive, ASM inhibitor inactive, gsp antag inactive, RXFP1 antag -69.5 and gsp agonist inactive.
Screening CC(=O)Nc1ccc(NC(=O)CN(C)S(=O)(=O)c2ccc3c(c2)CCC(=O)N3)cc1 returned a7 integrin act inactive, RXFP1 ag inactive, ASM inhibitor inactive, gsp antag inactive, RXFP1 antag -86 and gsp agonist inactive.
`O=C(CN1CCN(Cc2ccccc2)CC1)NCc1ccc(Cl)cc1` gave a7 integrin act inactive, RXFP1 ag inactive, ASM inhibitor inactive, gsp antag inactive, RXFP1 antag inactive and gsp agonist inactive[15.4 µM].
`COc1ccc2[nH]c3c(N4CC(C)OC(C)C4)ncnc3c2c1` (centres undefined) gave a7 integrin act inactive, RXFP1 ag inactive, ASM inhibitor inactive, gsp antag inactive, RXFP1 antag inactive and gsp agonist inactive.
CC(=O)Nc1ccc(S(=O)(=O)NCCC(=O)OCc2ccccc2F)cc1 was read as a7 integrin act inactive, RXFP1 ag inactive, ASM inhibitor inactive, gsp antag inactive, RXFP1 antag inactive and gsp agonist inactive.
For CCn1c(C)nc2cc(S(=O)(=O)N3CCCCC3)ccc21 the results were a7 integrin act inactive, RXFP1 ag inactive, ASM inhibitor inactive, gsp antag inactive, RXFP1 antag inactive and gsp agonist inactive.
Screening COc1ccccc1Cn1ccn(Cc2ccc(C)cc2)c(=O)c1=O returned RXFP1 ag inactive and RXFP1 antag inactive.
N#Cc1c(-c2ccco2)nc(SCc2ccc(F)cc2)[nH]c1=O was read as a7 integrin act inactive, RXFP1 ag 25µM, ASM inhibitor inactive, gsp antag inactive, RXFP1 antag inactive and gsp agonist inconclusive.
`COc1c2c(nc3occc13)C(CC=C(C)C)(OC)C(=O)C=C2` (centres undefined) gave a7 integrin act inactive, RXFP1 ag inactive, ASM inhibitor inactive, gsp antag inactive, RXFP1 antag -62 and gsp agonist inactive[15.4 µM].
Screening CCOC(=O)c1cccc(NC(=O)CCn2nc(C)c3c(C)n(-c4ccccc4)nc3c2=O)c1 returned RXFP1 ag inactive and RXFP1 antag inactive.
For C=C1C(=O)C23CCC4C(C)(C(=O)OC)CCCC4(C)C2CCC1(O)C3 (centres undefined) the results were a7 integrin act inactive, ASM inhibitor inactive, gsp antag inactive, RXFP1 antag -92 and gsp agonist inactive.
O=C1c2[nH]nc(-c3ccccc3O)c2C(c2cccc(OCc3ccccc3)c2)N1CCCO (centres undefined) was read as RXFP1 ag inactive and RXFP1 antag -64.1.
O=C(N/N=C\c1cn(-c2ccccc2)nc1-c1ccccc1)c1ccc(Br)o1 was read as a7 integrin act inactive, RXFP1 ag inactive, ASM inhibitor inactive, gsp antag inconclusive and gsp agonist inactive.
For COc1cc(NC(=O)CCCOc2cc(=O)n(C)c3ccccc23)cc(OC)c1OC the results were RXFP1 ag inactive and RXFP1 antag inactive.
Screening COc1ccc2cc(/C=C3\SC(=S)NC3=O)c(N3CCOCC3)nc2c1 returned a7 integrin act inactive, RXFP1 ag inactive, ASM inhibitor inactive, gsp antag 35.5µM, RXFP1 antag inactive and gsp agonist inactive.
For CC1(C(=O)Nc2nc3ccccc3s2)CC1(Br)Br (centres undefined) the results were a7 integrin act inactive, RXFP1 ag 20µM, ASM inhibitor inactive, gsp antag inactive, RXFP1 antag inactive and gsp agonist inactive.
Cc1ccc(CNC(=O)Cn2cnc3c(NC(=O)OCc4ccccc4)ncnc32)o1 was read as a7 integrin act inactive, RXFP1 ag inactive, ASM inhibitor inactive, gsp antag inactive and gsp agonist inactive.
`O=S(=O)(Nc1ccccn1)c1ccc(-n2cccn2)cc1` gave a7 integrin act inactive, RXFP1 ag inactive, ASM inhibitor inactive, gsp antag inactive, RXFP1 antag -108 and gsp agonist inconclusive.
`CC1CCc2c(sc(NC(=O)c3ccccc3C(=O)O)c2C#N)C1` (centres undefined) gave a7 integrin act inactive, RXFP1 ag inactive, ASM inhibitor inactive, gsp antag inactive, RXFP1 antag inactive and gsp agonist inactive[15.4 µM].
